Key:
Assay in all cases: DAPPL (digital affinity profiling via proximity ligation, sequencing); 10 mM Tris-HCl pH 7.5, 50 mM NaCl, 1 mM DTT, 4% glycerol, room temperature, 30 min; GST-TFs on glutathione beads, 16-mer random dsDNA library, 0.1% formaldehyde crosslink after washing; high values mean tight binding
FLI1 = biological target: T1, FLI1 (Homo sapiens, UniProt Q01543 1-452); conditions: protein: recombinant; tags: N-terminal GST; dsDNA, one strand shown
T1 sequence: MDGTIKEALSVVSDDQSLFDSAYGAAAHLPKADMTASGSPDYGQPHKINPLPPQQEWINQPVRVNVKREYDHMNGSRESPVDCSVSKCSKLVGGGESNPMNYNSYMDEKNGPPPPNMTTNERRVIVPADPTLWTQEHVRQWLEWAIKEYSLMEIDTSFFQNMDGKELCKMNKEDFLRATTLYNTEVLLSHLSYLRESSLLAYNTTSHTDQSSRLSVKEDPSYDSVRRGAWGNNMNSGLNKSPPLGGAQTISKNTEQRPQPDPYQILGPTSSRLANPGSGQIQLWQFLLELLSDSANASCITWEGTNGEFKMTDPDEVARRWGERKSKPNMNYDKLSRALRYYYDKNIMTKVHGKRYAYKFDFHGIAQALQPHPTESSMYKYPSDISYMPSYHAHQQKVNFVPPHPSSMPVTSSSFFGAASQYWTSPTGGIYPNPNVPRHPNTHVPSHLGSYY
Procedure, shortened: (§1)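 Beads coated with glutathione captured GST-fused human transcription factors that had been expressed in yeast, and the factors were then given DNA barcodes and pooled with a tag-only sample. The pools were incubated with 200 nmole of a random double-stranded 16-mer DNA library in Tris/NaCl/DTT/glycerol buffer for 30 min at room temperature, washed, crosslinked with 0.1% formaldehyde and proximity-ligated with BsaI/T4 ligase at 37 °C for 1 h. PCR amplification and Illumina NextSeq500 sequencing came last. Binding signal is each hexamer's read frequency for a factor divided by its frequency for the tag-only sample.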

ELK1 = biological target: T2, ELK1 (Homo sapiens, UniProt P19419 1-428); conditions: protein: recombinant; tags: N-terminal GST; dsDNA, one strand shown
T2 sequence: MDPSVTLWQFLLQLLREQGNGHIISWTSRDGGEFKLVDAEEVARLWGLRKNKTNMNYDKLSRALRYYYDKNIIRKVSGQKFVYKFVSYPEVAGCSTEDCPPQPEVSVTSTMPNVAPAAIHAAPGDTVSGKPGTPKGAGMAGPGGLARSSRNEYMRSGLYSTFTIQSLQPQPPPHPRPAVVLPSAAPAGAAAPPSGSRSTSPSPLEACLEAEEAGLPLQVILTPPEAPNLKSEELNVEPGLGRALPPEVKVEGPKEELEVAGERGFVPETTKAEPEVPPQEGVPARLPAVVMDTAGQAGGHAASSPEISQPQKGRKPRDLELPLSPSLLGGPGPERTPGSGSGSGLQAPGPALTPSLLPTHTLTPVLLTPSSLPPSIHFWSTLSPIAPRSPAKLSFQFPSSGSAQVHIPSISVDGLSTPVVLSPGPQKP
Procedure, shortened: as §1

GABPA = biological target: T3, GABPA (Homo sapiens, UniProt Q06546 1-454); conditions: protein: recombinant; tags: N-terminal GST; dsDNA, one strand shown
T3 sequence: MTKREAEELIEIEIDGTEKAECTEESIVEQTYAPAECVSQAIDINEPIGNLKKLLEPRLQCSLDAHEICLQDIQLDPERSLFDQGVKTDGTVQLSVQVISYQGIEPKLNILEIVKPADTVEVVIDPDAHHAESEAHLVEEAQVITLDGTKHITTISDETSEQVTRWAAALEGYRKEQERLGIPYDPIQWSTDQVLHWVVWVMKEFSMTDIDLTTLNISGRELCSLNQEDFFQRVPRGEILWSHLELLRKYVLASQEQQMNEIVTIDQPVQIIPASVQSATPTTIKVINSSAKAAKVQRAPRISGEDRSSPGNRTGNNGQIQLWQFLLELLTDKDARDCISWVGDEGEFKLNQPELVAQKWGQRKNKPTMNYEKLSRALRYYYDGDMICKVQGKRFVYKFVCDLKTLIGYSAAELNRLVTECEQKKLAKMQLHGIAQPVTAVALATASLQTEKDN
Procedure, shortened: as §1

ERG = biological target: T4, ERG (Homo sapiens, UniProt P11308 1-479); conditions: protein: recombinant; tags: N-terminal GST; dsDNA, one strand shown
T4 sequence: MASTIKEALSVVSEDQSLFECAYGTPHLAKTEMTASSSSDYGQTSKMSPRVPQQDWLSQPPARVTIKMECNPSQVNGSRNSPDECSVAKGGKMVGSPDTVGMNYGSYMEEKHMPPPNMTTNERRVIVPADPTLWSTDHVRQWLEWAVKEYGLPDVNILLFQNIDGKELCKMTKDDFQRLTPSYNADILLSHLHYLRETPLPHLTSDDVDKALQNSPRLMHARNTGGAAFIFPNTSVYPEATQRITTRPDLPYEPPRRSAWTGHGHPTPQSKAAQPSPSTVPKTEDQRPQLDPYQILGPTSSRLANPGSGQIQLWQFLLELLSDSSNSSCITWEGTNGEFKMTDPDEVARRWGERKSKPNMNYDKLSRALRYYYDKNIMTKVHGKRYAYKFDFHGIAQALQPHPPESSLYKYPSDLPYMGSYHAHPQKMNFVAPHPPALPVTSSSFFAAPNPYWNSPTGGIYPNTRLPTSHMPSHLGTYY
Procedure, shortened: as §1

ELF1 = ELF1 (Homo sapiens, UniProt P32519 1-619); conditions: protein: recombinant; tags: N-terminal GST; dsDNA, one strand shown
Procedure, shortened: as §1

EHF = biological target: T5, EHF (Homo sapiens, UniProt Q9NZC4 1-300); conditions: protein: recombinant; tags: N-terminal GST; dsDNA, one strand shown
T5 sequence: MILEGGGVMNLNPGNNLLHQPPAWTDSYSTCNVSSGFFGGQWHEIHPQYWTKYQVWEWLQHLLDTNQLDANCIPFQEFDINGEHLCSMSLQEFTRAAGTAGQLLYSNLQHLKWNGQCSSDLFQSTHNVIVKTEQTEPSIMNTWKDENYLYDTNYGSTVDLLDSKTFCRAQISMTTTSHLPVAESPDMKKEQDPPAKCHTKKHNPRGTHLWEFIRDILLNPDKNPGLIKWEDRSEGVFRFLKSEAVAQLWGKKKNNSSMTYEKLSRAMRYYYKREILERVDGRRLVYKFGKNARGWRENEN
Procedure, shortened: as §1

SPI1 = SPI1 (Homo sapiens, UniProt P17947 1-270); conditions: protein: recombinant; tags: N-terminal GST; dsDNA, one strand shown
Procedure, shortened: as §1

SPIB = SPIB (Homo sapiens, UniProt Q01892 1-262); conditions: protein: recombinant; tags: N-terminal GST; dsDNA, one strand shown
Procedure, shortened: as §1

ELK3 = biological target: T6, ELK3 (Homo sapiens, UniProt P41970 1-407); conditions: protein: recombinant; tags: N-terminal GST; dsDNA, one strand shown
T6 sequence: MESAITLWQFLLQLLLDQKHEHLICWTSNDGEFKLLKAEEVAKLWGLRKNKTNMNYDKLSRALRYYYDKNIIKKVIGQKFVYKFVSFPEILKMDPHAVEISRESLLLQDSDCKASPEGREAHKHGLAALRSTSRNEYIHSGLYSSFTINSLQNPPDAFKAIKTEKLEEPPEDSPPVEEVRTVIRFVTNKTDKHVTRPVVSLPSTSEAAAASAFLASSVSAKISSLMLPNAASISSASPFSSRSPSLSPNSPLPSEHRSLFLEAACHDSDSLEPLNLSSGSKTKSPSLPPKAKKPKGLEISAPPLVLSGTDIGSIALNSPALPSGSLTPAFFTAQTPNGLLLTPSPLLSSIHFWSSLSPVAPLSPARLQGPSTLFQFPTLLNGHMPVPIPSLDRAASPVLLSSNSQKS
Procedure, shortened: as §1

FEV = biological target: T7, FEV (Homo sapiens, UniProt Q99581 1-238); conditions: protein: recombinant; tags: N-terminal GST; dsDNA, one strand shown
T7 sequence: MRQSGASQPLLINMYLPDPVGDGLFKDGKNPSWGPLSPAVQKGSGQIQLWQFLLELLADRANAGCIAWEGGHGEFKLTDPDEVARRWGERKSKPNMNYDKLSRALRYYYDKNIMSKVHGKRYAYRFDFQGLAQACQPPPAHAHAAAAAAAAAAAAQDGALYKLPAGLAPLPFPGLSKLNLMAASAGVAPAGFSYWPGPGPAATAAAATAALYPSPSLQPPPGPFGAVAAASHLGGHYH
Procedure, shortened: as §1

ETV5 = ETV5 (Homo sapiens, UniProt P41161 1-510); conditions: protein: recombinant; tags: N-terminal GST; dsDNA, one strand shown
Procedure, shortened: as §1

HSF1 = HSF1 (Homo sapiens, UniProt Q00613 1-529); conditions: protein: recombinant; tags: N-terminal GST; chain copies: 3; dsDNA, one strand shown
Procedure, shortened: as §1

SPIC = biological target: T8, SPIC (Homo sapiens, UniProt Q8N5J4 1-248); conditions: protein: recombinant; tags: N-terminal GST; dsDNA, one strand shown
T8 sequence: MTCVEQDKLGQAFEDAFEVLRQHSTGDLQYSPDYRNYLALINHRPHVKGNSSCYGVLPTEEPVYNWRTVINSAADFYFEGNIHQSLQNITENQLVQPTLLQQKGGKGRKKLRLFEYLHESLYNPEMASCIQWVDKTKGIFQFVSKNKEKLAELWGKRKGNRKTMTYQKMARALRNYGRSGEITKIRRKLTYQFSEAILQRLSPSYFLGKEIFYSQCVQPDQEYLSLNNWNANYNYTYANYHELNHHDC
Procedure, shortened: as §1

ELF4 = ELF4 (Homo sapiens, UniProt Q99607 1-663); conditions: protein: recombinant; tags: N-terminal GST; dsDNA, one strand shown
Procedure, shortened: as §1

ELK4 = biological target: T9, ELK4 (Homo sapiens, UniProt P28324-2 1-405); conditions: protein: recombinant; tags: N-terminal GST; dsDNA, one strand shown
T9 sequence: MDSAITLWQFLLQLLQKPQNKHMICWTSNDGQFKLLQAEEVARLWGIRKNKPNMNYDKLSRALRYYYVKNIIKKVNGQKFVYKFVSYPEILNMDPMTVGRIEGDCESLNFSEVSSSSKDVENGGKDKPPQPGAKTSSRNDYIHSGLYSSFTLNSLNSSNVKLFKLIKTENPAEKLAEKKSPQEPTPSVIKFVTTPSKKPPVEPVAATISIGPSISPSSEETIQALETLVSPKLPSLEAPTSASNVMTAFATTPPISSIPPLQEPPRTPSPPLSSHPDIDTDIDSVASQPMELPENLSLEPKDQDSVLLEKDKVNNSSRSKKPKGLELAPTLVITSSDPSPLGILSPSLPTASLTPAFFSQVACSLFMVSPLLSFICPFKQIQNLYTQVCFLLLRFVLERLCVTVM
Procedure, shortened: as §1

ETV2 = biological target: T10, ETV2 (Homo sapiens, UniProt O00321 1-342); conditions: protein: recombinant; tags: N-terminal GST; dsDNA, one strand shown
T10 sequence: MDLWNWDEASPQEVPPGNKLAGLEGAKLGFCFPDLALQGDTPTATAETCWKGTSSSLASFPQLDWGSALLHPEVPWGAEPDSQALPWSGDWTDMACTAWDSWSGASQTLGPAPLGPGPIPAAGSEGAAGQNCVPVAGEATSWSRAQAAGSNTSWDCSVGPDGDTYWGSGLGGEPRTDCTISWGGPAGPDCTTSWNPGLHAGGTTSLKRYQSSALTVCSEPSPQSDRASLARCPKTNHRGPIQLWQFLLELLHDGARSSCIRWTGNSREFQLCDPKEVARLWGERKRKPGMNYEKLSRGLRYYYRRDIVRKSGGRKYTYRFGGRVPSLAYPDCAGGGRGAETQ
Procedure, shortened: as §1

ELF3 = biological target: T11, ELF3 (Homo sapiens, UniProt P78545 1-371); conditions: protein: recombinant; tags: N-terminal GST; dsDNA, one strand shown
T11 sequence: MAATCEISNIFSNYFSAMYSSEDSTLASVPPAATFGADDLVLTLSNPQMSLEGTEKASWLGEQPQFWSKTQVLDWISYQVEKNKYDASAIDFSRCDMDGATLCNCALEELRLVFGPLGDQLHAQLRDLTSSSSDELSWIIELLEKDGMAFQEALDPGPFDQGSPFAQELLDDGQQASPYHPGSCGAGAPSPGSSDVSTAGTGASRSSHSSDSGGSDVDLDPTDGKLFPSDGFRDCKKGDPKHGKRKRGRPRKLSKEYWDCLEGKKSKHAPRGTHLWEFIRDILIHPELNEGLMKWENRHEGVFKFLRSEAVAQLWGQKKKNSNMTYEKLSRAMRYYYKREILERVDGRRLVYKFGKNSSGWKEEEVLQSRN
Procedure, shortened: as §1

CRX = CRX (Homo sapiens, UniProt O43186 1-299); conditions: protein: recombinant; tags: N-terminal GST; dsDNA, one strand shown
Procedure, shortened: as §1

ETV1 = ETV1 (Homo sapiens, UniProt P50549 1-477); conditions: protein: recombinant; tags: N-terminal GST; dsDNA, one strand shown
Procedure, shortened: as §1

Sequence of ETV5 (P41161 whole entry): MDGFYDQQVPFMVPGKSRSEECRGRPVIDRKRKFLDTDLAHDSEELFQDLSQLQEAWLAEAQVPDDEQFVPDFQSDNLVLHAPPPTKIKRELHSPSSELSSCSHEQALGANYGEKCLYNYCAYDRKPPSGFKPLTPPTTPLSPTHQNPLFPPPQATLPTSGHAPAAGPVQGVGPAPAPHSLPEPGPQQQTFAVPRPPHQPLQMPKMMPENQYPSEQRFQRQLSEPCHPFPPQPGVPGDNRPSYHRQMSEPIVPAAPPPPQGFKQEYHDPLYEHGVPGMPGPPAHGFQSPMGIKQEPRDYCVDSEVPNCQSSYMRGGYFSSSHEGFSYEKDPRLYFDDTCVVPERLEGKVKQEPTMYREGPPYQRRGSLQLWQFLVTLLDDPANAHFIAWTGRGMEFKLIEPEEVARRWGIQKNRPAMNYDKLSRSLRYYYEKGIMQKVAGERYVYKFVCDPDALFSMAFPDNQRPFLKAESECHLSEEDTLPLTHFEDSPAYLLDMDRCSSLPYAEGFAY
Sequence of ELF1 (P32519 whole entry): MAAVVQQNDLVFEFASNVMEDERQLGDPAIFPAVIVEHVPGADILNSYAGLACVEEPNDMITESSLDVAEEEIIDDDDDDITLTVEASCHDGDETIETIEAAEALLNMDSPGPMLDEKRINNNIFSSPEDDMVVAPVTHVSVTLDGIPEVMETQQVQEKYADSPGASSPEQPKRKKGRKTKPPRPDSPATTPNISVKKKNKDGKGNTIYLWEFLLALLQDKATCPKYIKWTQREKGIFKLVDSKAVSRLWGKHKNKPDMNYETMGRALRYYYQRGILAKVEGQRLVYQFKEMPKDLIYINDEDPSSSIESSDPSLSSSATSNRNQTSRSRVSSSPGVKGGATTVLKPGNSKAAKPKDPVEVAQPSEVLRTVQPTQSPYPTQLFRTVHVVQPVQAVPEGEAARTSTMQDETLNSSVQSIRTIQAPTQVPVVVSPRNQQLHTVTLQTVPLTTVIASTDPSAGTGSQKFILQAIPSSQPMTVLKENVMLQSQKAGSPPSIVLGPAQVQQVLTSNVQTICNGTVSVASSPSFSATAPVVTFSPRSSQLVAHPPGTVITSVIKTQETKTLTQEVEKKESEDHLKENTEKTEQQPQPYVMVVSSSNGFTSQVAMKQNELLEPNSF
Sequence of SPIB (Q01892 whole entry): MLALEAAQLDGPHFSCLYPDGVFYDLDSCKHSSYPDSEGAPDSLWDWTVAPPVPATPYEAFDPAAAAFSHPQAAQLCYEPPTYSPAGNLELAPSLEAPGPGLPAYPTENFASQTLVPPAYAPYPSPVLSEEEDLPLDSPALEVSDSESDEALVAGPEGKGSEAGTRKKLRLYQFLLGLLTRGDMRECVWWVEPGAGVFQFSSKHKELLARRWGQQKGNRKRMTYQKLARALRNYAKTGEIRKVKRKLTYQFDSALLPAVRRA
Sequence of ETV1 (P50549 whole entry): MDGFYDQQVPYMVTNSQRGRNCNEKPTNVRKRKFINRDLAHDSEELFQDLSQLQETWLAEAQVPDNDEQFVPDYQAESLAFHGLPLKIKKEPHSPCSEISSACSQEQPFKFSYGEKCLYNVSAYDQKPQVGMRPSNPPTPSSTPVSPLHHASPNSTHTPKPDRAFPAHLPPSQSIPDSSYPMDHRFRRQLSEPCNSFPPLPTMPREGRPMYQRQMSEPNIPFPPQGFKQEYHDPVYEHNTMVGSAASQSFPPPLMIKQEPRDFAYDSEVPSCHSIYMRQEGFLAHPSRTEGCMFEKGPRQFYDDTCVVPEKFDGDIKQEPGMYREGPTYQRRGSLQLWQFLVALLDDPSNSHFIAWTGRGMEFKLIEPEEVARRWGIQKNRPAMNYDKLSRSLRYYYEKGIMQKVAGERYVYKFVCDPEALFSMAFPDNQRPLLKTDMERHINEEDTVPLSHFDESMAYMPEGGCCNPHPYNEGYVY
Sequence of CRX (O43186 whole entry): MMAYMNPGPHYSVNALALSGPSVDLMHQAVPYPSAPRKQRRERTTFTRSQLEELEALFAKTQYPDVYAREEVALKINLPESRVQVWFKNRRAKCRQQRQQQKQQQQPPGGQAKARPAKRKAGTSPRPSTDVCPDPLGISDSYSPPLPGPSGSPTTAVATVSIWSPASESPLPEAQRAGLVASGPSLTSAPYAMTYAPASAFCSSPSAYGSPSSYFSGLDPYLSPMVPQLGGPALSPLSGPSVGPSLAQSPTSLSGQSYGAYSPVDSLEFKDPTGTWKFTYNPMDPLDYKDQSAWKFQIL
Sequence of HSF1 (Q00613 whole entry): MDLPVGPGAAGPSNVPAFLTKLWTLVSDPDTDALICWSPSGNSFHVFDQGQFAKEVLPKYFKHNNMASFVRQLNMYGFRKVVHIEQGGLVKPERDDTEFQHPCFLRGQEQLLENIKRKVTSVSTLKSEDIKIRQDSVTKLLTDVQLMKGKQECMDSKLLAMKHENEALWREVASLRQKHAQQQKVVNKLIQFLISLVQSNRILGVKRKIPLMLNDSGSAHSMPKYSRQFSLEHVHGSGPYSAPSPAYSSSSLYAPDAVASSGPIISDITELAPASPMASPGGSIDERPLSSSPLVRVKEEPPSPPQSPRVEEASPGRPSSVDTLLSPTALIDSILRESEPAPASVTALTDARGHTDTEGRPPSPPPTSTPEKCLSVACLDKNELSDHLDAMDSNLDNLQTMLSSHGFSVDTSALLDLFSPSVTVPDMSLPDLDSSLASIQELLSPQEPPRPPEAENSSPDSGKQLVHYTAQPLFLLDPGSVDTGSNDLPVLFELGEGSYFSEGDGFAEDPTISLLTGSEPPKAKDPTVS
Sequence of ELF4 (Q99607 whole entry): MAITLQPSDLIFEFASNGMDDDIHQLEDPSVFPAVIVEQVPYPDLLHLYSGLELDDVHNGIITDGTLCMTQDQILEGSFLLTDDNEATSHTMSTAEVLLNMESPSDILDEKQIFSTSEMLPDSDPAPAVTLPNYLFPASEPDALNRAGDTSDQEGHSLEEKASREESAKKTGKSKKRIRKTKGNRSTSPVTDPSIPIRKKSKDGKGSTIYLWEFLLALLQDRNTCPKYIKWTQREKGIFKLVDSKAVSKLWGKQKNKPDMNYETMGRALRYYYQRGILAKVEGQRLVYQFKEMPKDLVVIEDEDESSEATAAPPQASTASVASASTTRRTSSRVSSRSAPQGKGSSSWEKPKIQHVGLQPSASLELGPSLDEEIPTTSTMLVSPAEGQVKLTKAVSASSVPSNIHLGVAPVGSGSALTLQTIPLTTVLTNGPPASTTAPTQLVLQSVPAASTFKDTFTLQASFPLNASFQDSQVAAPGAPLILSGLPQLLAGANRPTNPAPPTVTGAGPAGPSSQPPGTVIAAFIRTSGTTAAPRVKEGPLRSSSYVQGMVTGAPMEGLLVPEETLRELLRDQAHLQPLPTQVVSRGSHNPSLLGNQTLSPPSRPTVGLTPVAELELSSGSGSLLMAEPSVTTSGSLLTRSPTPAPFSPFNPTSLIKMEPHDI

TTTTGG
binding signal (FLI1): 1.35 fold enrichment (6-mer frequency, TF over GST control)
binding signal (ELK1): 1.42 fold enrichment (6-mer frequency, TF over GST control)
binding signal (GABPA): 1.47 fold enrichment (6-mer frequency, TF over GST control)
binding signal (ERG): 1.26 fold enrichment (6-mer frequency, TF over GST control)
binding signal (ELF1): 1.36 fold enrichment (6-mer frequency, TF over GST control)
binding signal (EHF): 1.37 fold enrichment (6-mer frequency, TF over GST control)
binding signal (SPI1): 1.5 fold enrichment (6-mer frequency, TF over GST control)
binding signal (SPIB): 1.63 fold enrichment (6-mer frequency, TF over GST control)
binding signal (ELK3): 1.31 fold enrichment (6-mer frequency, TF over GST control)
binding signal (FEV): 1.38 fold enrichment (6-mer frequency, TF over GST control)
binding signal (ETV5): 1.55 fold enrichment (6-mer frequency, TF over GST control)
binding signal (HSF1): 1.44 fold enrichment (6-mer frequency, TF over GST control)
binding signal (SPIC): 1.38 fold enrichment (6-mer frequency, TF over GST control)
binding signal (ELF4): 1.41 fold enrichment (6-mer frequency, TF over GST control)
binding signal (ELK4): 1.45 fold enrichment (6-mer frequency, TF over GST control)
binding signal (ETV2): 1.6 fold enrichment (6-mer frequency, TF over GST control)
binding signal (ELF3): 1.44 fold enrichment (6-mer frequency, TF over GST control)
binding signal (CRX): 1.6 fold enrichment (6-mer frequency, TF over GST control)
binding signal (ETV1): 1.55 fold enrichment (6-mer frequency, TF over GST control)
